12-LOX inh: ALOX12 (human) lipoxygenase inhibition | purified 12hLO, xylenol orange hydroperoxide absorbance | Potency, µM (doses to about 108 µM), inactives show top-dose activity change, negative = inhibition, usual class: inhibitors | actives 1.1% (n = 580,000) | AID 1671190; further: on the % scale 0 is the no-effect control and ±100 the full control effect
Target sequence (P18054 whole entry, looked up): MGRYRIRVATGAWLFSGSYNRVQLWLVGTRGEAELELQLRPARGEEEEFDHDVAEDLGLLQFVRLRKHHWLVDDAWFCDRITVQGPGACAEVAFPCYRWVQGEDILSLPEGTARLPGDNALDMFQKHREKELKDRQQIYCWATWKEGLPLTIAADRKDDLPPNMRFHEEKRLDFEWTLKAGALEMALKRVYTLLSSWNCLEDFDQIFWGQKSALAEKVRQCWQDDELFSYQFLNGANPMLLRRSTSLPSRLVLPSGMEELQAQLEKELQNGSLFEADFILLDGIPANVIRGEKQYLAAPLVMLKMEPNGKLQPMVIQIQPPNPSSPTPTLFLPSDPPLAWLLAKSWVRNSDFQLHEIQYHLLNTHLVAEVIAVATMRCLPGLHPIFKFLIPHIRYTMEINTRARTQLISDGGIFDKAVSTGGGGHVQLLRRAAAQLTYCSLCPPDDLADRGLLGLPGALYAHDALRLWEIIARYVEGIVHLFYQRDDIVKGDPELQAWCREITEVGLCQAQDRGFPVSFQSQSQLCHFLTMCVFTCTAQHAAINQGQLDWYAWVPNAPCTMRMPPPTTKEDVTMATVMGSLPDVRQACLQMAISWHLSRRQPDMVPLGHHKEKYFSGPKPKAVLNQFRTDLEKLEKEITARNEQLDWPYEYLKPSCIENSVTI
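Hydroperoxide product was detected by ferrous iron/xylenol orange as the 573 to 405 nm absorbance ratio. Arachidonic acid at 40 uM (final) was turned over for 30 min at room temperature by 150 nM human 12hLO, pH 7.0 Hepes buffer, after 15 min compound preincubation.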
G9a inh: blocks human histone lysine methyltransferase G9a | G9a H3K9 monomethylation, AlphaScreen, 2 h | Potency, µM (highest dose often 102 µM), inactives show at the top dose activity, negative = inhibition, usual class: inhibitors | Q96KQ7 | actives 8.8% (n = 350,000) | AID 504332; further: on the % scale 0 is the no-effect control and ±100 the full control effect; nearly all actives have a fitted effect of over 75% in size
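Using a bead-based AlphaScreen, monomethylated H3K9 product from 2 h room-temperature reactions (G9a 20 nM, peptide 500 nM, SAM 20 uM) was detected with 0.5 ug/mL rabbit anti-H3K9me1 antibody.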
Sfp inh: inhibitors of Bacillus subtilis Sfp phosphopantetheinyl transferase; Q9F4F7; Biochemical Sfp PPTase activity, qHTS; Potency, µM, without a hit: largest response in the series, negative = inhibition, usual class: inhibitors; actives 3.5% (n = 310,000); AID 1490;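 further: the enzyme is Sfp with the accession as filed and its product quenches rhodamine fluorescence; 0% = enzyme reaction without inhibitor and -100% = no enzyme wells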
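Sfp 15 nM + cpd, 15 min RT; start w/ rhodamine-CoA 5 uM, BHQ-2-YbbR 12.5 uM (final); 50 mM Hepes pH 7.6, 10 mM MgCl2, 0.01% NP-40, 0.01% BSA; read 525/598 nm at 0 and 30 min.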
VDR inhibitor: blocks the human vitamin D receptor | P11473 | VDR-SRC2-3 peptide fluorescence polarization, 2 h | Potency, µM, without a hit: max response, negative = inhibition, most hits filed as inhibitors | actives 0.93% (n = 400,000); further: on the % scale 0 is the no-effect control and ±100 the full control effect
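Measured by FP: displacement of SRC2-3 coactivator peptide from VDR by library compounds, following a two-hour ambient incubation.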
GRP78 ERSR act: induces the endoplasmic reticulum stress response in human glioma cells | actives 0.02% (n = 420,000) | U87-MG GRP78 promoter luciferase reporter, 16 h | Potency, µM, for inactives: at the top dose activation, most hits filed as activators; further: series mostly up to about 76 µM; % of control where 0% means no effect; nearly all actives have a fitted effect of over 35% in size
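Stably transfected U87-MG human glioma cells carrying a GRP78-based luminescent sensor were seeded at 1000 cells/well, pin-dosed with compounds and incubated 16 h. Luciferase reagent was then added, and end-point luminescence was read after 10 min at room temperature.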
Active calls of the source: *; ! = not confirmed by another sample; [ ] = remark or other dose. This excerpt belongs to a sample that is enriched for hits. The call rests on the fitted dose curve; in most records, active means well fitted curve in the direction sought with a large enough effect; inconclusive means small, poorly fitted or top-dose-only effect, or another doubt; inactive means no such curve, though single readings can be large; an effect the other way counts as inactive or inconclusive. Potency means the concentration at half of the fitted maximal effect.

Nc1nonc1C(=O)NCCN=Cc1ccccc1O was read as 12-LOX inh 4%, G9a inh 0%[0.0925 µM], Sfp inh 89µM*, VDR inhibitor 1% and GRP78 ERSR act -2%.
CC(CCc1ccccc1)NC(=O)CN1CCN(c2ccc(O)cc2)CC1 (configuration not stated) was read as 12-LOX inh inconclusive, G9a inh 7.9µM*, Sfp inh 10µM*, VDR inhibitor 3% and GRP78 ERSR act -4%.
Screening CC1(C)CC(=O)C2=C(C1)N(N1CCOCC1)C(N)=C(C#N)C2c1cccs1 (configuration not stated) returned 12-LOX inh 0%, G9a inh 26%[59 µM], Sfp inh -18%, VDR inhibitor 2% and GRP78 ERSR act -4%.
Screening CC[C@@H](C)[C@H](NC(=O)OCc1ccccc1)c1nnc([C@@H](NC(=O)OCc2ccccc2)[C@@H](C)CC)o1 returned 12-LOX inh -4%, G9a inh 36%[59 µM], Sfp inh 10%, VDR inhibitor 9% and GRP78 ERSR act -2%.
Screening CCCCC1=CC2=CC(=O)C(C)(OC(=O)C3CCCC3)C(=O)C2=CO1 (configuration not stated) returned 12-LOX inh 16µM*, G9a inh inconclusive, Sfp inh 71µM*!, VDR inhibitor -18% and GRP78 ERSR act 1%.
For O=C(O)c1ccc(NC(=S)Nc2ccccc2)cc1 the results were 12-LOX inh inconclusive, G9a inh inconclusive, Sfp inh 50µM*, VDR inhibitor -19% and GRP78 ERSR act 0%.
Screening O=C(OCc1cccc(Cl)c1)c1ccc(C2Nc3ccccc3S(=O)(=O)N2)cc1 (configuration not stated) returned 12-LOX inh 27%.
`O=C(Cn1c(=O)c2c(ncn2C2CCCC2)n(Cc2ccccc2)c1=O)N1CCOCC1` gave 12-LOX inh 9%.
CC(C)COc1ccc(C(=O)OCC[N+]2(C)CCOCC2)cc1 was read as 12-LOX inh 5.6µM*.
`Cc1ccc(-c2nc(=S)c3c(n2Cc2ccco2)CCCC3)cc1` gave 12-LOX inh inconclusive, G9a inh -44%[12.7 µM], Sfp inh -49%, VDR inhibitor 4% and GRP78 ERSR act 2%.
`CCCCn1c(=S)[nH]c2ccc(N3CCOCC3)cc2c1=O` gave G9a inh 20µM* and Sfp inh inconclusive.
CCOc1cc(C(=O)NC(=S)Nn2cnnc2)cc(OCC)c1OCC was read as 12-LOX inh inconclusive, G9a inh 25µM*, Sfp inh -60%, VDR inhibitor -2% and GRP78 ERSR act 3%.
`Cc1cc(N2C(=O)C(O)=C(C(=O)c3ccco3)C2c2ccc(O)cc2)no1` (configuration not stated) gave 12-LOX inh inconclusive, G9a inh 17%[12.7 µM], Sfp inh -18%, VDR inhibitor -14% and GRP78 ERSR act -2%.
Screening CCCCCCCCCCCCCC[n+]1ccc(C)cc1 returned G9a inh inconclusive, Sfp inh 56µM*, VDR inhibitor inconclusive and GRP78 ERSR act -11%.
`COc1cccc(CNCCO)c1OCc1ccc(Cl)cc1` gave 12-LOX inh -4%, G9a inh 39%[59 µM], Sfp inh -4%, VDR inhibitor -2% and GRP78 ERSR act -6%.
Screening CCCCC(CC)C(=O)Nc1ccccc1Br (configuration not stated) returned 12-LOX inh -44%.
`O=C(NC(=S)Nc1cccc2ncccc12)c1ccccc1` gave 12-LOX inh inconclusive, G9a inh inconclusive, Sfp inh 20µM*, VDR inhibitor -7% and GRP78 ERSR act 0%.
Screening O=S(=O)(c1cc(F)ccc1F)N1CCN(Cc2cccc3cccnc23)CC1 returned 12-LOX inh 16µM*.
`O=C(O)c1cc([N+](=O)[O-])c(Sc2nc3ccccc3[nH]2)c([N+](=O)[O-])c1` gave 12-LOX inh -25%, G9a inh 40µM*, Sfp inh 50µM*, VDR inhibitor inconclusive and GRP78 ERSR act -4%.
Screening CCOCCCNC(=O)c1ccc2c(=O)n(CCc3ccccc3)c(=O)[nH]c2c1 returned 12-LOX inh 0%, G9a inh 0%[59 µM], VDR inhibitor -4% and GRP78 ERSR act 1%.
Screening COc1cc2c(C#N)c(N3CCCC3)nc(N)c2c(N)n1 returned 12-LOX inh 11%, G9a inh 11%, Sfp inh 4µM*, VDR inhibitor 28µM*! and GRP78 ERSR act -4%.
Cc1cccc(OCC(=O)N/N=C/C=C/c2ccco2)c1 was read as 12-LOX inh inconclusive, G9a inh 8.9µM*, Sfp inh inconclusive, VDR inhibitor inconclusive and GRP78 ERSR act inconclusive.
CCn1c(CN(c2ccc(C)cc2)S(C)(=O)=O)nnc1SCC(=O)c1ccccc1 was read as 12-LOX inh 25%.
For Cc1cccc(C)c1-n1cccc1/C=C1\SC(=S)N(c2cccc(C(=O)O)c2)C1=O the results were 12-LOX inh 45µM*, G9a inh inconclusive, Sfp inh 40µM*, VDR inhibitor inconclusive and GRP78 ERSR act 6%.
COc1ccc(CCn2cnc3c2c(=O)n(C)c(=O)n3C)cc1 was read as 12-LOX inh 19%.
CCOc1ccccc1Nc1nnc(SCC(=O)Nc2ccc3[nH]c(=O)[nH]c3c2)s1 was read as 12-LOX inh -28%, G9a inh -108%[59 µM], Sfp inh -16%, VDR inhibitor 8% and GRP78 ERSR act -3%.
Screening CCCCOC(=O)c1ccc(NC(=S)NC(=O)c2ccco2)cc1 returned 12-LOX inh inconclusive, G9a inh -46%, Sfp inh -16%, VDR inhibitor -7% and GRP78 ERSR act -3%.
CC(C)N(CCNCC(O)COc1ccc(C(C)(C)c2ccccc2)cc1)C(C)C (configuration not stated) was read as 12-LOX inh inconclusive, G9a inh 20µM*, Sfp inh inconclusive, VDR inhibitor 2% and GRP78 ERSR act -10%.
COC/C=C/C1=CC2=CC(=O)C(C)(OC(=O)c3cnc4ccccc4n3)C(=O)C2=CN1c1ccc(CO)cc1 (configuration not stated) was read as Sfp inh 56µM*!.
COC(=O)C(CC(C)C)NC(=O)C(N)Cc1ccccc1 (configuration not stated) was read as 12-LOX inh -16%, G9a inh 45µM*, Sfp inh 10%, VDR inhibitor -9% and GRP78 ERSR act -4%.
`CCOc1ccc(N2C(=O)N(CC(=O)NC(C)CC)c3ccccc3S2(=O)=O)cc1` (configuration not stated) gave 12-LOX inh 0%.

High-throughput results as filed in PubChem BioAssay.
